Results reported in PubChem BioAssay (NCI).
Compounds without any hit were thinned out: in the full panel of roughly 83,000, 20% have a hit.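 How to read the values: 0–100, growth inhibition (40 = 60% inhibited); 0, no net growth; -100 to 0, cell death (-40 = 40% of starting cells died; -100 = all dead).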 Values without a mark were called inactive. The source made the active and inactive calls. How the source made its calls: active means growth percent below 10; inactive means the rest.

These compounds were tested on OVCAR-5 ovarian (assay: NCI-60 one-dose screen, 48 h (100 = growth as untreated, 0 = no growth, -100 = all killed)). Conditions: 10 µM unless noted.

Structure (SMILES) | growth [%]
CCCCN(CCC)CCCCCCCCCCN1CCCc2ccccc21 | 108
C=C(C)[C@@H]1CC[C@]2(COC(=O)c3ccccc3C(=O)O)CC[C@]3(C)[C@H](CC[C@@H]4[C@@]5(C)CCCNC(C)(C)[C@@H]5CC[C@]43C)[C@@H]12 | 90
COc1ccc(/C=C/C(=O)/C=C/c2cc3ccccc3[nH]c2=O)cc1 | 125
CCCCCC(=C/c1ccccc1)/C=N/N=C(N)N | 58.8
CC([C@H]1CC=C2C3CCC4=C[C@@H](N(C)C)CC[C@]4(C)C3CC[C@@]21C)N(C)C (stereo partly drawn) | 86.3
C=CN(C)S(C)(=O)=O | 90.9

The compounds below were run on OVCAR-4 ovarian in the same assay as above. Conditions: 10 µM unless noted.

Structure (SMILES) | growth
CC(=O)OC1/C=C\CC/C=C\C1 (stereo not drawn) | 107%
CCCCCCCCC1OC1CCCCCCCC(=O)O (stereo not drawn) | 115%
O=c1[nH]c(=S)[nH]c(O)c1/C=C1\C=Nc2ccccc21 | 91.9%
CCOC1=C(Cl)C(=O)C(OCC)=C(Cl)C1=O | 105%
Cc1ccc(C(=O)NN)cc1 | 98.2%
O=C1C(=O)c2ccccc2C(O)=C1CCCc1ccc(Oc2ccccc2)cc1 | 59.6%
CCN(CC)CCCC(C)Nc1c(C)cnc2cc(Cl)c(C)cc12 (stereo not drawn) | 85.4%
Oc1ccc([S+](c2ccc(O)cc2)c2ccc(O)cc2)cc1 | 107%
Cn1c2c(cc(S(=O)(=O)c3ccccc3)c1=O)CCc1c-2cnn1-c1ccc(Cl)cc1 | -9.94% (active)
CCCCCN1CCN(C(CC(=O)c2ccccc2)C(=O)c2ccccc2)CC1 (stereo not drawn) | 107%
S=C(N/N=C/c1cc(Cl)cc(Cl)c1)NC12CC3CC(CC(C3)C1)C2 | 23.4%
CC(=O)c1ccc2c(c1)c1ccccc1n2C | 115%
CC1(C)NC(=S)NC1=O | 103%
O=C(NC1CCN(Cc2ccccc2)CC1)c1cc(-c2cccnc2)nc2ccc(Cl)cc12 | 70.5%
O=C(O)CS(=O)c1ccc(Cl)cc1 (stereo not drawn) | 114%
Cc1ccc(S(=O)(=O)NC(CCC(=O)Nc2ccccc2)C(=O)Nc2ccccc2)cc1 (stereo not drawn) | -4.83% (active)
COc1ccc(/C=C2\CCCC3=C2N=C2SC=NN2C3c2ccc(OC)c(OC)c2)cc1OC (stereo not drawn) | 49.1%
O=C1C(Br)=CC2C1C1C3CCC3C2(Br)C12OCCO2 (stereo not drawn) | 59.2%

Structure (SMILES) | growth
Oc1ccc(Br)cc1/C=N/NC(=S)NC12CC3CC(CC(C3)C1)C2 | 36.9%
CCCCCCC(C)N(CC(C)(C)O)C(=O)c1ccc([N+](=O)[O-])cc1 (stereo not drawn) | 108%
CC[n+]1c(C)ccc2cc(C)ccc21 | 106%
CCN(CC)CCCNc1c2ccc(Cl)cc2nc2ccc(OC)cc12 | -35.2% (active)
O=C(NCCNCCO)c1cc([N+](=O)[O-])cc([N+](=O)[O-])c1O | 108%
COC1=C(OC)C(=O)c2ccccc2C1=O | 74.9%
O=C(/C=C\c1ccc(NCc2ccc(C(=O)O)cc2)cc1)CCl | 90.6%
O=C(/C(Br)=C/c1ccccc1)c1ccccc1 | 25.7%
CNc1ccc(Nc2ccc(S(=O)(=O)O)cc2)c2c1C(=O)c1ccccc1C2=O | 109%
CC(=O)Nc1ccc(C(=O)/C=C/c2ccc(N(C)C)cc2)cc1 | 109%
O=C(CBr)OCc1ccc([N+](=O)[O-])o1 | 77.9%
CCCCN(CCC)CCCCCCCCCCN1CCCc2ccccc21 | 79.4%
C=C(C)[C@@H]1CC[C@]2(COC(=O)c3ccccc3C(=O)O)CC[C@]3(C)[C@H](CC[C@@H]4[C@@]5(C)CCCNC(C)(C)[C@@H]5CC[C@]43C)[C@@H]12 | 57.3%
COc1ccc(/C=C/C(=O)/C=C/c2cc3ccccc3[nH]c2=O)cc1 | 74.5%
CCCCCC(=C/c1ccccc1)/C=N/N=C(N)N | 31.7%
CC([C@H]1CC=C2C3CCC4=C[C@@H](N(C)C)CC[C@]4(C)C3CC[C@@]21C)N(C)C (stereo partly drawn) | 8.25% (active)
C=CN(C)S(C)(=O)=O | 70.4%

What follows are compounds tested on SK-OV-3 ovarian in the same assay as above. Conditions: 10 µM unless noted.

Structure (SMILES) | growth
CC(=O)OC1/C=C\CC/C=C\C1 (stereo not drawn) | 105%
CCCCCCCCC1OC1CCCCCCCC(=O)O (stereo not drawn) | 95.3%
O=c1[nH]c(=S)[nH]c(O)c1/C=C1\C=Nc2ccccc21 | 104%
CCOC1=C(Cl)C(=O)C(OCC)=C(Cl)C1=O | 93.5%
Cc1ccc(C(=O)NN)cc1 | 110%
O=C1C(=O)c2ccccc2C(O)=C1CCCc1ccc(Oc2ccccc2)cc1 | 74.7%
CCN(CC)CCCC(C)Nc1c(C)cnc2cc(Cl)c(C)cc12 (stereo not drawn) | 98.5%
Oc1ccc([S+](c2ccc(O)cc2)c2ccc(O)cc2)cc1 | 106%
Cn1c2c(cc(S(=O)(=O)c3ccccc3)c1=O)CCc1c-2cnn1-c1ccc(Cl)cc1 | 1.98% (active)
CCCCCN1CCN(C(CC(=O)c2ccccc2)C(=O)c2ccccc2)CC1 (stereo not drawn) | 102%
S=C(N/N=C/c1cc(Cl)cc(Cl)c1)NC12CC3CC(CC(C3)C1)C2 | 66.7%
CC(=O)c1ccc2c(c1)c1ccccc1n2C | 96.5%
CC1(C)NC(=S)NC1=O | 98.6%
O=C(NC1CCN(Cc2ccccc2)CC1)c1cc(-c2cccnc2)nc2ccc(Cl)cc12 | 102%
O=C(O)CS(=O)c1ccc(Cl)cc1 (stereo not drawn) | 107%
COc1ccc(/C=C2\CCCC3=C2N=C2SC=NN2C3c2ccc(OC)c(OC)c2)cc1OC (stereo not drawn) | 81.9%
O=C1C(Br)=CC2C1C1C3CCC3C2(Br)C12OCCO2 (stereo not drawn) | 32.1%
Oc1ccc(Br)cc1/C=N/NC(=S)NC12CC3CC(CC(C3)C1)C2 | 39.7%
Cc1ccc([C@@H]2C[C@H](O)Cc3ccccc3N2)s1 | 98.6%

Structure (SMILES) | growth
CCCCCCC(C)N(CC(C)(C)O)C(=O)c1ccc([N+](=O)[O-])cc1 (stereo not drawn) | 96.3%
CC[n+]1c(C)ccc2cc(C)ccc21 | 97.8%
CCN(CC)CCCNc1c2ccc(Cl)cc2nc2ccc(OC)cc12 | 3.94% (active)
O=C(NCCNCCO)c1cc([N+](=O)[O-])cc([N+](=O)[O-])c1O | 111%
COC1=C(OC)C(=O)c2ccccc2C1=O | 111%
O=C(/C=C\c1ccc(NCc2ccc(C(=O)O)cc2)cc1)CCl | 106%
O=C(/C(Br)=C/c1ccccc1)c1ccccc1 | 105%
CC1Cc2cc(F)ccc2-n2cccc21 (stereo not drawn) | 101%
Oc1ccc(CN(Cc2ccc(C(F)(F)F)cc2)Cc2ccc(O)c3ncccc23)c2cccnc12 | 17.8%
CNc1ccc(Nc2ccc(S(=O)(=O)O)cc2)c2c1C(=O)c1ccccc1C2=O | 117%
CC(=O)Nc1ccc(C(=O)/C=C/c2ccc(N(C)C)cc2)cc1 | 101%
Cc1sc(NC(=O)c2ccc(C(C)(C)C)cc2)c(C(=O)O)c1C | 103%
O=C(CBr)OCc1ccc([N+](=O)[O-])o1 | 105%
CCCCN(CCC)CCCCCCCCCCN1CCCc2ccccc21 | 81.4%
COc1ccc(/C=C/C(=O)/C=C/c2cc3ccccc3[nH]c2=O)cc1 | 88.8%
CCCCCC(=C/c1ccccc1)/C=N/N=C(N)N | 76.9%
CC([C@H]1CC=C2C3CCC4=C[C@@H](N(C)C)CC[C@]4(C)C3CC[C@@]21C)N(C)C (stereo partly drawn) | 80.3%
C=CN(C)S(C)(=O)=O | 13.8%
